# NS1 function inh = influenza NS1 inhibition; Potency, µM (doses to about 46.1 µM), for inactives: top-dose activity, positive = more growth; AID 2326; actives 0.4% (n = 270,000); calls by dose curve; also: potency is read from the fitted curve at half-maximal effect; actives are rising curves; nearly all actives have a fitted effect of over 50% in size
#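 Growth recovery, yeast-based: influenza A NS1 expressed in S. cerevisiae causes slow growth, and suppressors are detected by OD600. The parent strain without NS1 is used as positive control.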
# Shiga toxin inh = inhibitors of Shiga toxin in Vero cells | Vero cells, Shiga toxin protein synthesis inhibition reporter | actives 9.2% (n = 290,000) | inhibition, % at 38.7 µM | AID 2315; in the data active = inhibition mostly above about 28%, no sharp cut-off; inactive = mostly below about 43%; also: 0% is about no effect
# Pf growth 96h = P. falciparum growth inhibition at 96 hours; P. falciparum luciferase reporter growth, 96 h; Potency, µM (doses to about 28.7 µM), inactives show at the highest dose activity change, negative = inhibition, usual class: inhibitors; actives 6.9% (n = 320,000); also: potency is read from the fitted curve at half-maximal effect; % is scaled to controls: 0 for no effect and ±100 for the full control effect
#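 Luminescence readout: decreased luciferase signal marks inhibited growth of reporter-expressing P. falciparum in infected red cells (2% hematocrit, 0.05% parasitemia final), exposed to compound two generations (96 h, 37 C, 5% CO2).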
# CHX counter = counter-screen for Shiga toxin inhibitors: cycloheximide protein synthesis inhibition | AID 2314 | cell reporter, cycloheximide protein synthesis inhibition counterscreen | actives 12% (n = 300,000) | max response, %; in the data active = max response mostly above about 13%, no sharp cut-off; inactive = mostly below about 14%; also: read at 38.3 µM for the half of the compounds with a filed dose; 0% is about no effect
# Pf growth 48h = inhibits P. falciparum growth in the first generation, 48 h. actives 5.9% (n = 310,000). Potency, µM (series often up to 28.7 µM), for inactives: at the top dose activity change, negative = inhibition, actives largely listed as inhibitors. AID 504832. P. falciparum luciferase growth in erythrocytes, 48 h; also: potency is read from the fitted curve at half-maximal effect; % is scaled to controls: 0 for no effect and ±100 for the full control effect
#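 Parasite viability was followed by luminescence of a genomically integrated firefly luciferase. Cultures held 0.1% parasitemia at 2% hematocrit (final), incubated under 5% CO2 at 37 C.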
# * hit, by the source's call; ? = inconclusive; nt = not tested or not shown; [ ] = remark or other dose. Shown are actives, neighbours in structure and some others; about 21% of the full set was active somewhere. Unless noted, calls follow the shape of the dose curve; as a rule, active = well fitted inhibition curve with a large enough effect; inconclusive = small, poorly fitted or top-dose-only effect, or another doubt; inactive = no such curve, though single readings can be large or run the other way.
SMILES,NS1 function inh,Shiga toxin inh,Pf growth 96h,CHX counter,Pf growth 48h
COC(=O)CSC1=C(C#N)C(c2ccccc2)CC(=O)N1 (centres undefined),1%,-15,9.3µM*,-4,16%
CCN(CC)c1ccc(C=NCCNS(=O)(=O)c2ccc(C)cc2)cc1,-1%,8,11%,12,8%
Cc1cc(C(F)(F)Cl)n2ncc(-c3ccccn3)c2n1,-2%,4,5%,-4,8%
CC(Sc1n[nH]c(N)n1)C(=O)NC1CCCCC1C (centres undefined),10%,-2,2%,-2,86%
N#Cc1ccc(NC(=O)c2cc(-c3cccs3)on2)cc1,2%,-11,-1%,-2,-39%[1.15 µM]
CN(C)S(=O)(=O)c1ccc(-c2csc(-c3cccnc3)n2)cc1,-6%,21,?,19,?
O=c1c(Cc2ccc(F)cc2)c(O)ccn1C1CC1,-1%,9,-13%,5,5.2µM*
CCOCCCNc1ncnc2c1[nH]c1ccccc12,-27%,-2,?,13*,10µM*
O=C(CNS(=O)(=O)c1ccccc1)N/N=C/c1ccccc1[N+](=O)[O-],4%,2,-16%,-1,18%
Cc1ccc(C)c(S(=O)(=O)c2c(N)n(/N=C/c3ccco3)c3nc4ccccc4nc23)c1,-17%,21,?,-1,10µM*
O=C(CSc1nc2ccccc2c(=O)n1-c1ccc(F)cc1)Nc1ccc2c(c1)CCC2,?,16,9.3µM*,11,9.3µM*
Cc1ccc(-c2cc(C(=O)N3CCCc4ccccc43)c3ccccc3n2)cc1,-54%,-13,nt,-2,8.3µM*
Cc1ccc(C2(C)NC(=O)N(CC(=O)Nc3nc(-c4ccccn4)cs3)C2=O)cc1 (centres undefined),nt,nt,3.3µM*,nt,2.3µM*
O=C(CSc1ncn[nH]1)c1ccc2c(c1)OCO2,-7%,30,26%,14*,29%
CN(C)CCN(CC1CCCN(Cc2ccccc2F)C1)C(=O)c1ccc(F)cc1 (centres undefined),-6%,-9,0%,1,?
CCSC1=N/C(=C\c2ccc3c(c2)OCO3)C(=O)S1,0%,-7,56%,9,-10%
Cc1ccc(C)c(CN2CCC(CNC(=O)Nc3ccc(F)c(Cl)c3)CC2)c1,-2%,-2,0%,-1,?
CCOC(=O)C(C)Sc1nc(-c2cccs2)ccc1C#N (centres undefined),-9%,104,20%,25*,-15%
CCCCN1CC(=O)N2[C@H]3c4ccc(OC)cc4OC[C@@H]3[C@H](c3ccccc3)[C@]2(C)C1=O,nt,nt,7.4µM*,nt,2.1µM*
COc1ccc(CNC(=O)C2CCN(C(=O)c3cccc(Cl)c3)CC2)cc1,1%,-5,18%,1,-2%
Cc1nc(NC(=S)NC(=O)c2ccccc2)sc1C(=O)N(C)C,-16%,34,44%,22*,nt
CC(=O)c1cccc(Nc2nc(-c3ccccc3)nc3ccccc23)c1,8%,-11,-16%,-1,?
CC(C)(C)n1cnc2cc(NC(=O)c3ccc(Cl)cc3)ccc21,-21%,92*,55%,33*,80%
COc1ccc(C(CC(=O)N2CCCCC2)c2c(OC)cc(OC)c3c(-c4ccccc4)cc(=O)oc23)cc1 (centres undefined),3%,-8,13µM*,-2,12µM*
O=C(NC1CC1)c1cc2ccccc2o1,-7%,43*,-8%,15*,46%
SMILES,NS1 function inh,Shiga toxin inh,Pf growth 96h,CHX counter,Pf growth 48h
COC(=O)c1cc(C(=O)OC)[nH]n1,-2%,14,?,-5,-12%
COCCNC(=O)C(c1ccc(F)cc1)N(C(=O)CCC(=O)Nc1nccs1)c1cccc(C)c1 (centres undefined),6%,-4,3%,-1,-15%
O=C(NCCCNC(=O)c1ccco1)c1cccc(F)c1,18%,-19,15%,3,1%
Cc1ccc(C(C(=O)NC2CCCC2)N(Cc2ccc3c(c2)OCO3)C(=O)Cc2cccs2)cc1 (centres undefined),4%,16,-2%,-2,13µM*
COc1cc(NC(=O)Cn2c(C)cc3ccccc3c2=O)cc(OC)c1OC,3%,-8,29%,-1,0%
Cc1cc(C)cc(NC(=O)c2ccc([N+](=O)[O-])o2)c1,nt,35*,?,34*,13µM*
Cc1cc(=O)oc(C)c1C(=O)NCCN1CCOCC1,-31%,-9,19%,-2,8%

# Source: PubChem (National Center for Advancing Translational Sciences (NCATS))
